Bioassay records as filed in PubChem BioAssay.
AF4-AF9 inh – MLL-AF4/AF9 protein interaction inhibition | AID 651704 | inhibition, % at 10 µM | 0.47% of 350,000 active | P42568 | AlphaScreen, biotin-AF4 peptide binding to FLAG-AF9;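 active means every replicate reaching a set inhibition limit, whatever the replicate mean, cut at about 25% in these data; inconclusive means mean inhibition reaches that limit but some replicates miss it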
Target sequence (P42568 whole entry, looked up): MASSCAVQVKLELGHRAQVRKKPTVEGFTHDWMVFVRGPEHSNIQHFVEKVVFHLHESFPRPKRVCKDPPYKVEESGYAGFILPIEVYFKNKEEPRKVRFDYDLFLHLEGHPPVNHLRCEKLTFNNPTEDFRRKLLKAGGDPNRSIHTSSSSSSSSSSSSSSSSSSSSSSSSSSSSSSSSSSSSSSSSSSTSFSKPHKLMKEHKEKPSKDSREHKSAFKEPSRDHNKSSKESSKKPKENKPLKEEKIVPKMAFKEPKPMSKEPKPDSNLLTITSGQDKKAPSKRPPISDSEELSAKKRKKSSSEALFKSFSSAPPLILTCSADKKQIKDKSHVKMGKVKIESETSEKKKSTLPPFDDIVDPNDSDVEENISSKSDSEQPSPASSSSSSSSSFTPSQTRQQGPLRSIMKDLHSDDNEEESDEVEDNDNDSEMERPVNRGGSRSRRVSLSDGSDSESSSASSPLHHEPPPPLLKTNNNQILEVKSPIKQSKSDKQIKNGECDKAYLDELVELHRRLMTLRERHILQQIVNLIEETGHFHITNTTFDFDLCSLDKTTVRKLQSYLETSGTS
PGC1a acetyl inh – PGC1a acetylation modulation, inhibitor mode. U2OS PGC1a acetylation, AlphaScreen anti-acetyl-lysine; with virally co-expressed GCN5 acetyltransferase. inhibition, % at 15.6 µM. 0.17% of 350,000 active. AID 651687;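 active means every replicate shows inhibition of at least 40%; inconclusive means mean inhibition at least 40% but some replicate below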
GSIS activator – GLuc luminescence reporter in INS-1E cells, primary screen for activators of glucose-dependent secretion of insulin; 0.61% of 370,000 active; AID 743287; activation, % at 16.6 µM; INS-1E GLuc reporter insulin secretion, 2-3 h;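 active means lowest replicate activation of at least 40%, so every replicate reaches that level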
HIV Env fusion – blocks HIV Env-driven cell-cell fusion. inhibition, % at 12.3 µM. 1.1% of 360,000 active. HeLa-JRFL Env/CEM21 cell fusion, luciferase. AID 651610;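 active means mean replicate inhibition score of at least 50 and every replicate individually at or above 50; inconclusive means only one of the two criteria met; inactive means mean below 50 and not all replicates reaching 50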
NSD2 HMT inh – blocks human histone methyltransferase NSD2; 0.54% of 310,000 active; NSD2 peptide methylation, AlphaScreen, 120 min; inhibition, % at 12.5 µM; in the data active means inhibition above about 50%
A number is an active result; . = inactive; ? = inconclusive; / = no result shown; ! = not active in a repeat; [ ] = another dose, or the depositor's remark. The list is not random: actives were taken first. Their share in the collection is about 2.1%.

SMILES	AF4-AF9 inh	PGC1a acetyl inh	GSIS activator	HIV Env fusion	NSD2 HMT inh
O=C(NCCc1ccccc1)C1CCC(CNS(=O)(=O)c2ccc(F)cc2)CC1 (centres undefined)	.	.	.	.	.
COC(=O)[C@]12C[C@H](CC(=O)NCCC(C)C)C(=O)N(CCC3=CCCCC3)C1=C[C@H](C(C)(C)C)O[C@@H]2C	.	/	/	58.9	/
Cc1ccccc1/C=N/Nc1nc2ccccc2[nH]1	.	.	.	.	.
Cc1ccc(-c2csc(NC(=O)c3cccc(S(=O)(=O)N4CCN(C)CC4)c3)n2)cc1	/	.	/	.	.
CCN(CC)c1ccc(/C=N/N2CCN(c3ccccc3OC)CC2)cc1	30	.	.	.	.
O=C(c1ccccc1NS(=O)(=O)c1ccc([N+](=O)[O-])cc1[N+](=O)[O-])N1O[C@@H]2C=C[C@H]1C2	.	.	48.6	.	/
Cc1cc(C(=O)CN2C(=O)c3ccccc3S2(=O)=O)c(C)n1-c1ccccc1	/	.	/	/	.
Cc1ccc(NC(=O)CSc2nc(=O)n(CCCN(C)C)c3c2CCC3)c(C)c1	.	/	.	.	.
C[C@H](CO)N1C[C@H](C)[C@@H](CN(C)Cc2ccc(Cl)c(Cl)c2)OCCCC[C@H](C)Oc2ccc(NS(=O)(=O)c3ccc(F)cc3)cc2C1=O	.	.	.	78.0[16.7 µM]	/
O=C(Nc1ccc2c(c1)CCC2)C1CCN(c2c3c(nc4ncnn24)CCC3)CC1	/	.	.	96	.
COc1cccc(NC(=O)COc2ccccc2)c1	.	.	.	.	.
Cc1ccc(N(C(=O)Cc2cccs2)C(C(=O)NC2CCCCC2)c2ccccn2)cc1C (centres undefined)	/	/	.	82.3	.
Oc1ccc(/C=N\Nc2cc(N3CCOCC3)nc(N3CCOCC3)n2)c(O)c1	.	.	.	/	153
COc1cc(/C=N/NS(=O)(=O)c2ccc(C)cc2)ccc1OCc1cccc(C(=O)O)c1	.	.	.	72.0	.
CO[C@@H]1CN(C)C(=O)c2ccc(NC(C)=O)cc2OC[C@H](C)N(C(=O)c2cnccn2)C[C@@H]1C	.	.	.	.	/
CN1CCSc2ccc(C(=O)Nc3cccc(F)c3)cc21	.	/	67	.	.
COc1ccc(/C=N/NC(=O)c2cc(-c3ccc4c(c3)OCO4)n[nH]2)cc1OC	.	/	49	.	.
COc1cccc(S(=O)(=O)N2CC3(CN(C(=O)Nc4cccc(F)c4)[C@H](CO)c4[nH]c5cc(OC)ccc5c43)C2)c1	.	/	.	80[16.7 µM]	/
COc1ccc(C(CNC(=O)C(CCSC)NC(=O)c2ccccc2Cl)N2CCOCC2)cc1 (centres undefined)	.	/	.	.	.
Cc1ccc(CSCCC(=O)NCCC2=CCCCC2)cc1	/	/	.	.	.
COc1ccc(CSc2nncn2C)cc1F	.	.	.	60	.
CC1C(=NO)C(C)C(c2ccc(N(C)C)cc2)NC1c1ccc(N(C)C)cc1 (centres undefined)	43	.	.	/	.
COc1ccc(OCCNS(=O)(=O)c2cccc([N+](=O)[O-])c2)cc1	.	/	.	.	.
Cc1ccc(S(=O)(=O)Nc2c3ccccc3nc(=O)n2-c2ccccc2)cc1	/	.	59	/	.
O=C(N/N=C/c1ccc(Cl)cc1)c1ccc2c(c1)OCO2	.	.	.	.	.
SMILES	AF4-AF9 inh	PGC1a acetyl inh	GSIS activator	HIV Env fusion	NSD2 HMT inh
CC(C)C(=O)Nc1cccc(COc2ccc(CN(Cc3ccccc3)C(=O)OC(C)(C)C)cc2)c1	.	.	.	58	/
COc1ccc(N=C2S/C(=C\c3ccc(OCC(=O)O)cc3)C(=O)N2CCc2c[nH]c3ccccc23)cc1	35.3	.	.	.	/
CC(Oc1ccc2c3c(c(=O)oc2c1)CCCC3)C(=O)NCc1cccnc1 (centres undefined)	.	/	48.1	.	.
C[C@@H]1CN([C@@H](C)CO)C(=O)Cc2cc(NS(=O)(=O)c3ccc(F)cc3)ccc2O[C@H]1CN(C)Cc1ccc(Cl)c(Cl)c1	/	.	.	100[16.7 µM]	/
COc1ccc(CCN2C(=O)C3C(C2=O)C2C=CC3C23CC3)cc1OC (centres undefined)	.	.	.	.	.
Cn1c(CN2CCCCC2)nc2cc(NC(=O)c3cccc(Br)c3)ccc21	/	.	/	67	.
Cc1cccc(-c2noc(CSc3ccccc3)n2)c1	/	.	.	.	.
Cn1c(=O)c2c(ncn2CC(=O)N2CCN(c3ccc([N+](=O)[O-])cc3)CC2)n(C)c1=O	.	.	.	.	.
COc1ccc2cc(-c3cc(C(=O)OCC(=O)NC4CCS(=O)(=O)C4)c4ccccc4n3)ccc2c1 (centres undefined)	/	/	90.9	.	.
CCOC(=O)C1CCN(C(=O)CCc2c(C)nc3cc(-c4ccccc4)nn3c2C)CC1	.	.	.	.	/
COc1ccc(C(=O)NNC(=O)c2ccncc2)cc1	/	.	.	/	.
Cc1ccc(CNC(=O)CCn2cc(-c3ccc(F)cc3)nc2-c2ccncc2)cc1	.	.	.	.	/
CCOc1ccc(NCc2cccn2-c2nnc(N3CCC(C(=O)NCCCN4CCCCC4)CC3)s2)cc1	33.1	.	.	.	.
C[C@@H]1CN([C@H](C)CO)C(=O)c2cc(NC(=O)Cn3cnnn3)ccc2O[C@@H]1CN(C)C(=O)NC1CCCCC1	.	.	.	/	/
CN1C(=O)c2cc(NC(=O)c3cscn3)ccc2OC[C@@H]2O[C@H](CC(=O)NCc3ccc(Cl)c(Cl)c3)CC[C@H]21	.	.	.	58[16.7 µM]	/
C[C@@H]1CN([C@H](C)CO)C(=O)c2c(c3ccccc3n2C)-c2ccccc2CO[C@@H]1CN(C)Cc1ccc2c(c1)OCCN2C	50	.	.	/	/
O=C(Oc1ccc(-c2nccc(-c3ccccn3)n2)cc1)c1cccc(C(F)(F)F)c1	/	.	/	/	.
COc1ccc(-c2c[n+](CC(=O)OC3CC(C)CCC3C(C)C)c3n2CCC3)cc1 (centres undefined)	.	.	.	60	/
O=C1C(Cl)=C(Nc2ccc3cn[nH]c3c2)C(=O)c2ccccc21	.	55	.	.	/
OC(c1cc(-c2ccc(C(F)(F)F)cc2)nc(C(F)(F)F)c1)C1CCCCN1 (centres undefined)	.	.	.	.	.
Cn1nnc2cc(NC(=O)N3CCN(c4ccccn4)CC3)ccc21	/	.	.	.	.
CCN(CC)c1ccc(/C=N/N2CCN(Cc3ccccc3Cl)CC2)cc1	26	.	.	.	.
COc1ccc(N(C(=O)CCl)C(C(=O)NCCc2ccccc2)c2cccs2)cc1 (centres undefined)	.	61	53	/	.
Cc1nc(Nc2ccccc2)[nH]c(=O)c1CCC(C)C	/	.	/	.	.
Cc1nnc(N/N=C/c2c(Cl)cccc2Cl)n1N	.	.	.	.	.
SMILES	AF4-AF9 inh	PGC1a acetyl inh	GSIS activator	HIV Env fusion	NSD2 HMT inh
COc1ccc(-c2nc(CCl)cs2)cc1OC	.	/	62	.	.
O=C(NCc1cccnc1)NC1(C(F)(F)F)Oc2ccccc2O1	/	.	.	.	.
CCSc1ccc(-c2nn(-c3ccccc3)cc2/C=C(/C#N)C(=O)NCCCOC)cc1	/	/	64	.	.
CNC[C@@H]1Oc2c(NS(C)(=O)=O)cccc2C(=O)N([C@@H](C)CO)C[C@@H]1C	.	.	.	.	/
C[C@@H]1CN([C@H](C)CO)S(=O)(=O)c2ccc(-c3cccc(F)c3)cc2O[C@@H]1CN(C)S(=O)(=O)c1ccccc1	.	.	.	107[16.7 µM]	/
Cc1ccc(-c2nc(N)n(C(=O)c3cccnc3)n2)cc1	/	.	/	.	.
COC(=O)C1Cc2c([nH]c3ccccc23)C2(CCN(Cc3ccccc3)CC2)N1 (centres undefined)	30	.	.	.	.
Cc1noc(C)c1S(=O)(=O)N(C)C[C@@H]1Oc2ccc(NC(=O)NC3CCCCC3)cc2CC(=O)N([C@@H](C)CO)C[C@@H]1C	.	.	.	62[16.7 µM]	/
